The values below come from PubChem BioAssay (NCI).

The structures appear in SMILES notation. The panel holds about 83,000 compounds, 20% with a hit somewhere; the sample as a whole holds those more often.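 For each line, cells grew in 96-well plates with the test compound present at a single concentration for 48 hours.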 A number with no mark means an inactive call. Active and inactive are the calls of the source. How the source made its calls: active means growth percent below 10; inactive means the rest.

This experiment has as its system HL-60(TB) leukemia. As to the kind of experiment: NCI-60 one-dose screen, 48 h (100 = growth as untreated, 0 = no growth, -100 = all killed). The following applies: 10 µM unless noted.
For the compound `COc1ccc2c(c1)/C(=C/c1c(-c3cc(OC)c(OC)c(OC)c3Br)nc3sccn13)C(=O)N2`, the growth is 77.1%.
As for `COc1ccc2c(c1)c(-c1nc(-c3c[nH]c4ncccc34)cs1)cn2C`, the growth is 63.5%.
With `CCN(C(=O)CN1CCN(c2cc3c(cc2F)c(=O)c(C(=O)O)cn3C2CC2)CC1)c1nc(-c2ccc(OC)cc2)cs1`, the growth was 30.1%.
Consider `CCOC(=O)c1c(C)nc2c(c1N)CC(=O)N2Cc1ccc(F)cc1`, for which the growth is 83.5%.
Take `CCCc1cccc(CCC)c1O`: the growth was 105%.
`Nc1cc(F)ccc1[N+](=O)[O-]`: the growth was 115%.
Consider `O=C1C(Nc2ccccn2)=C(I)C(=O)c2ncccc21`, for which the growth was -55.5% (active).
Regarding `COc1ccc(-c2nc(-c3nc4ccc(C)cc4[nH]3)cc3c2[nH]c2ccccc23)cc1`, the growth is 31.4%.
Consider `Nc1c2c(nc3ccc(Cl)cc13)CC(c1ccccc1)CC2=O` (stereo not given), for which the growth is 11%.
As for `O=C1CSC(c2ccccc2Cl)N1c1nnc(-c2ccncc2)o1` (stereo not given), the growth was 95.2%.
For `C#CC(O)c1ccccc1` (stereo not given), the growth is 108%.
With `COc1ccc2c(c1)OC1=C(C(=O)OC1)C2c1cc(OC)c2c(c1)OCO2` (stereo not given), the growth was -13% (active).
Next, `CCCCCCCCCCCC[N+](C)(C)Cc1ccccc1`: -52.6% (active); `CCN1CCN(C(=O)[C@]23CC[C@@H](C)[C@H](C)[C@@H]2C2=CC[C@@H]4[C@@]5(C)C/C(=C/c6ccncc6)C(=O)C(C)(C)[C@@H]5CC[C@@]4(C)[C@]2(C)CC3)CC1`: -33.1% (active).
For `O=C1CC(c2ccc3c(c2)OCO3)Nc2cc3c(cc21)OCO3` (stereo not given), the growth was -22.9% (active).
Next, `COc1ccc(-c2nc(Nc3ccc(-c4nc5ccccc5[nH]4)cc3)nc(N3CCOCC3)n2)cc1`: -46% (active); `COC(=O)c1ccc2c(c1)nc(-c1ccc(O)c(OC)c1)n2-c1cc(C(C)(C)C)[nH]n1`: 103%.
For the compound `O=C(NCCN1CCCC1)n1cc(-c2ccncc2)c(-c2cc(O)cc(Cl)c2)n1`, the growth is 95%.
Next, `C=CC(=O)N[C@@H](Cc1ccc(-c2cc(Cl)cc(Cl)c2)cc1)[C@@H](O)[C@H](O)C(=O)O`: 95.9%.
Take `CCN1CCN(c2ccc(Nc3ncnc4c3nnn4CCc3cc(OC)cc(OC)c3)cc2)CC1`: the growth is 87.8%.
Next, `COc1ccc(-c2cnc(-c3ccc(Cl)cc3)[nH]2)cc1OC`: 91.2%; `COc1ccc(C2C3=C(COC3=O)N(CCO)c3cc4c(cc32)OCO4)cc1OC` (stereo not given): 65.7%.
Turning to `Cn1cnc([N+](=O)[O-])c1/C=C1\Oc2ccc(Cl)cc2C1=O`, the growth is 60%.
For the compound `O=C1C(Cl)=C(Nc2ccc(S(=O)(=O)N3CCOCC3)cc2)C(=O)c2ccccc21`, the growth is -17.7% (active).
Next, `Cc1ccc(C(=O)NN2C(=O)CSC2c2cccc([N+](=O)[O-])c2)cn1` (stereo not given): 82.7%; `CCCC/C(=N\N=C(N)N)c1ccc(F)cc1`: -30.9% (active); `CNc1ncc2cc(-c3cc(NC(=O)NCCC(C)(C)C)c(F)cc3C)c(C)nc2n1`: 6.32% (active).
With `CCOCc1nc2ccccc2c(=O)[nH]1` the figure was 107%; with `CCC(C)CC(C)C(=O)c1c(O)ccn(O)c1=O` (stereo not given), -0.418% (active); with `CC(=O)/C(N=Nc1ccc(S(=O)(=O)c2ccc(N=N/C(C(C)=O)=C(/C)O)cc2)cc1)=C(\C)O`, 88.5%.
As for `Brc1cccc(-n2ncc3c(Nc4ccc(-c5nnc(-c6ccccc6)o5)cc4)ncnc32)c1`, the growth was 122%.
Regarding `NC(=O)SCC(=O)Nc1ccc(S(N)(=O)=O)cc1`, the growth was 103%.
On to `N#Cc1c(NC(=O)c2ccccc2I)sc2c1CCCC2`, for which the growth was 12.6%.
On to `CCOCC[P+](c1ccccc1)(c1ccccc1)c1ccccc1`, for which the growth is 11.7%.
For `COc1ccc(/C=C/C(=O)c2c(C)nc3ccccc3c2/C=C/c2ccccc2)cc1O`, the growth was 49.1%.
For the compound `CN1CCc2nc3sc(C(N)=O)c(N)c3c(-c3cccs3)c2C1`, the growth is 7.35% (active).
With `Nc1c2ccccc2nc2ccccc12` (tested in a mixture with another compound), the growth is 26.8%.
Next, `COc1ccc(-c2nnc(COc3ccc(NC(=O)Nc4ccccc4)cc3F)o2)cc1`: 86.8%; `CC(C)C(=O)Cc1cnccn1`: 134%; `COc1ccc(/C=c2\sc3n(c2=O)NC2C(N=3)N(C)C(=O)N2C)cc1` (stereo not given): 98.4%.
